Test results: PubChem BioAssay (NCATS)
Results filed as inconclusive are left out. Active and inactive are the calls of the source. Calls follow the shape of the dose curve; as a rule, active = well fitted cell-killing curve with a large enough effect; inconclusive = small, poorly fitted or top-dose-only effect; inactive = flat fitted curve, though single readings scatter.
Potency is read from the fitted curve at half-maximal effect.

Test: qHTS of pediatric cancer cell lines to identify multiple opportunities for drug repurposing: Primary screen for DAOY cells (AID 1347090); also: nearly all actives have a fitted effect of over 55% in size;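 as to activity change, negative = cytotoxic: plate controls were DMSO for no effect and bortezomib for full effect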
Settings: DAOY medulloblastoma viability, CellTiter-Glo luminescence, 48 h; series mostly up to 46 µM; activity change, negative = cytotoxic: at the top concentration
In short: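 Eight- or eleven-point concentration series, 48 h treatment at 37 degrees C in growth media; readout CellTiter-Glo luminescence. Potency and efficacy were taken from the concentration-response curves.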
For `CCCCCCCCCCCCc1ccc(S(=O)(=O)Nc2nncs2)cc1`, the “activity change, negative = cytotoxic” value was -8.71% (inactive). In the case of `C[C@@]12C[C@@]3(O)O[C@@H](O1)[C@]1(COC(=O)c4ccccc4)[C@@H]3C[C@@]12O[C@@H]1O[C@H](CO)[C@@H](O)[C@H](O)[C@@H]1O`, the “activity change, negative = cytotoxic” value is reported as 2.65% (inactive). For `C=C1C[C@@]2(O)O[C@@]3(C[C@H]2C(C)C)[C@H](C)CC[C@H]13`, the “activity change, negative = cytotoxic” value was 1.17% (inactive). In the case of `Cc1cnc(Nc2ccc(N3CCN(C)CC3)cc2)nc1Nc1cccc(S(=O)(=O)NC(C)(C)C)c1`, the Potency is reported as 14.8 µM (active). For `O=c1[nH]c(=O)n([C@H]2C[C@@H](O)[C@@H](CO)O2)cc1C=CBr`, the “activity change, negative = cytotoxic” value was 5.16% (inactive). In the case of `CC(=O)C1=C(O)C=C2Oc3c(C(C)=O)c(O)c(C)c(O)c3C2(C)C1=O` (stereo not drawn), the “activity change, negative = cytotoxic” value is reported as -4.81% (inactive). For `CC(C)N(CC[C@H](c1ccccc1)c1cc(CO)ccc1O)C(C)C`, the “activity change, negative = cytotoxic” value was 7.84% (inactive). In the case of `COc1ccc([C@@H]2CNC(=O)C2)cc1OC1CCCC1`, the Potency is reported as 3.72 µM (active). With `CNC(=O)Nc1ccc(-c2nc(N3CC4CCC(C3)O4)c3cnn(C4CCC5(CC4)OCCO5)c3n2)cc1` the Potency was 0.0296 µM (active). For `CC(=O)N[C@H]1[C@@H]([C@H](O)[C@H](O)CO)OC(C(=O)O)=C[C@@H]1N=C(N)N`, the “activity change, negative = cytotoxic” value was -0.481% (inactive). In the case of `CON=C(C(=O)N[C@@H]1C(=O)N2C(C(=O)O)=C(CSC(=O)c3ccco3)CS[C@H]12)c1csc(N)n1`, the “activity change, negative = cytotoxic” value is reported as -23.9% (inactive). With `CC(=O)O[C@H]1C[C@@H]2CC[C@H]3[C@H]4C[C@H]([N+]5(C)CCCCC5)[C@@H](OC(C)=O)[C@@]4(C)CC[C@@H]3[C@@]2(C)C[C@H]1[N+]1(C)CCCCC1` the “activity change, negative = cytotoxic” value was 5.5% (inactive). For `Cc1ccc2nc(NCCN)c3ncc(C)n3c2c1`, the Potency was 14.8 µM (active).
